Assay [1] is described as follows: qHTS assay to test for compound auto fluorescence at 460 nm (blue) in HEK293 cell free culture (AID 720681). In short, it runs like this:
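Test compounds were pinned into cell-free culture medium (DMEM with 10% FBS) and fluorescence was read directly at Ex/Em 405/460 nm. Signals were expressed as fluorescence equivalents of triamterene, with DMSO vehicle as control.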

Assay [2] can be described thus: qHTS assay to test for compound auto fluorescence at 535 nm (green) in HEK293 cell free culture (AID 720682). In short, it runs like this:
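No cells present: wells hold DMEM supplemented with 10% FBS, into which compound or vehicle is pinned. Green emission is then recorded (485 nm excitation, 535 nm emission) and scaled to fluorescein.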

A short description of assay [3]: qHTS assay to test for compound auto fluorescence at 590 nm (red) in HEK293 cell free culture (AID 720683). In short, it runs like this: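 Tox21 10K library compounds were pinned into cell-free DMEM with 10% FBS and fluorescence was read at excitation 540 nm. Activity is expressed as Rose Bengal sodium equivalency.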
On the technique in general: Quantitative high-throughput screening tests each substance at several concentrations.

Assay [4] can be described thus: qHTS assay to test for compound auto fluorescence at 460 nm (blue) in HepG2 cell free culture (AID 720685). Put shortly: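 Compound (23 nL) or DMSO pinned into cell-free MEM with 10% FBS; blue fluorescence read at 405/460 nm excitation/emission, expressed as auto-fluorescence equivalency to triamterene.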
The nature of assay [5]: qHTS assay to test for compound auto fluorescence at 535 nm (green) in HepG2 cell free culture (AID 720686).
Assay [6] can be described thus: qHTS assay to test for compound auto fluorescence at 460 nm (blue) in HepG2 cells (AID 720687). In short, it runs like this:
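Cells (2,000/well in MEM with 10% FBS) attached overnight at 37 C, then were exposed to compound or DMSO for 1 hr at 37 C, 5% CO2. Fluorescence read at Ex/Em 405/460 nm, expressed as triamterene-equivalent signal.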

Assay [7] is described as follows: qHTS assay to test for compound auto fluorescence at 590 nm (red) in HepG2 cell free culture (AID 720684). In short, it runs like this: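 Measured in medium alone (MEM containing 10% FBS) following pintool addition of compound; emission at 590 nm with 540 nm excitation, referenced to Rose Bengal sodium.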
Assay [8] addresses Glucocorticoid receptor (Homo sapiens) (UniProt P04150). In words: qHTS assay to identify small molecule antagonists of the glucocorticoid receptor (GR) signaling pathway (AID 720692; active = well fitted inhibition curve with a large enough effect in the signal ratio in the repeat runs, not every such curve was filed as active; the % refers to the signal ratio; also: potency is read from the fitted curve at half-maximal effect). In short, it runs like this: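 GR-bla HeLa cells (beta-lactamase reporter under glucocorticoid response element) were pre-plated 4 h at 37 C, treated with compounds plus 5 nM dexamethasone (final) for 18 h, then read by LiveBLAzer B/G FRET fluorescence after 2 h.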

The target is the same in assay [9]. In words: qHTS assay to identify small molecule agonists of the glucocorticoid receptor (GR) signaling pathway (AID 720691; active = well fitted activation curve with a large enough effect in the signal ratio in the repeat runs, not every such curve was filed as active; the % refers to the signal ratio). Put shortly:
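GR-bla HeLa cells (beta-lactamase reporter under glucocorticoid response element) were plated 4 h at 37 C/5% CO2, given compounds in DMSO, and incubated 18 h at 37 C. LiveBLAzer B/G FRET substrate was added for 2 h at room temperature, then fluorescence intensity read.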

A number with no mark means an inactive call. Inconclusive results are not listed. The source made the active and inactive calls. Unless noted, calls follow the shape of the dose curve; as a rule, active = well fitted curve in the direction sought with a large enough effect in the repeat runs; inconclusive = weak or mixed curves; inactive = flat fitted curve, though single readings scatter.
% is scaled to controls: 0 for no effect and ±100 for the full control effect.

Chain of Glucocorticoid receptor (Homo sapiens) (P04150 whole entry, looked up): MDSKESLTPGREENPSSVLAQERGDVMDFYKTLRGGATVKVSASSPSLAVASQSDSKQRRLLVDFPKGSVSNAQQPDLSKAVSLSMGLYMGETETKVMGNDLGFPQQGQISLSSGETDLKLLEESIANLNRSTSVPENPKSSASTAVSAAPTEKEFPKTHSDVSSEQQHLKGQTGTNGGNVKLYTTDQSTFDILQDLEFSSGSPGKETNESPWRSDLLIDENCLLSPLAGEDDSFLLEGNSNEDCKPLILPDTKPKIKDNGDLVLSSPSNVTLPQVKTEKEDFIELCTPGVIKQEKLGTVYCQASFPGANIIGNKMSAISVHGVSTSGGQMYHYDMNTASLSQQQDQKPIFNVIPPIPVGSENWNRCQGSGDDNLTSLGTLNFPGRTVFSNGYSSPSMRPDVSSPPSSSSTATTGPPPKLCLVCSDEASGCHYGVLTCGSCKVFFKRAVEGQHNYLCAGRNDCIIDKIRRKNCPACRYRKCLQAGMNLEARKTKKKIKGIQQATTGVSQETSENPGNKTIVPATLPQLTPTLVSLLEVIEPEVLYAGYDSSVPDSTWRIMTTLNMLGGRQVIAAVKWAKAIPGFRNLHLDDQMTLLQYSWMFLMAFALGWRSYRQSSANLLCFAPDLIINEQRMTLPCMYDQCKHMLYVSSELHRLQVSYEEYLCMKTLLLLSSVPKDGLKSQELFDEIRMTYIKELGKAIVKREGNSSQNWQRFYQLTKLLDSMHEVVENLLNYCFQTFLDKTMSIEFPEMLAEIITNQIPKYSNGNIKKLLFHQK

On to `O=c1oc2ccccc2c(O)c1Cc1c(O)c2ccccc2oc1=O`, for which the fluorescence, % of fluorescent control in assay [1] was 0.0571% [at 18.6 µM]; in [3] it was 0.108% [at 18.6 µM]; in assay [4], -0.0804% [at 18.6 µM]; in [6], 0.0049% [at 18.6 µM]. For the same compound, the activity change in assay [2] was 0.109% [at 18.6 µM]. In assay [5], the fluorescence, % of fluorescein control is 0.114% [at 18.6 µM].

Turning to `CC(C)CC(C)N` (centres undefined), the Potency result in assay [1], in assay [4], in assay [6] and in assay [8] was “inactive” in each case. Besides, the result in assay [2], in assay [3], in assay [7] and in assay [5] was inactive.

In the case of `CC(C)(C)c1cc([N+](=O)[O-])cc(C(C)(C)C)c1O`, the Potency result in [1], in assay [4] and in assay [6] was “inactive” throughout. Besides, the compound was called inactive in assay [2], in assay [3] and in assay [5].

In the case of `CCCCN(CCCC)C(=S)[S-].CCCCN(CCCC)C(=S)[S-].[Zn+2]`, the Potency entry in assay [1], in assay [4] and in [6] was “inactive” each time. Also, the outcome in assay [2], in assay [3], in assay [7] and in assay [5] was inactive.

`N#CCCSCCC#N`: the Potency entry in [1], in [4], in [6] and in assay [8] was “inactive” each time. For the same compound, the compound was classed as inactive in assay [2], in assay [3], in [7] and in [5].

As to `CC(=O)OC1(c2ccccc2)CCN(CCc2ccccc2)CC1`, the Potency entry in assay [1], in assay [4] and in assay [6] was “inactive” each time. The compound was called inactive in assay [2], in [3], in [7] and in assay [5].

`CCOc1cc(C(C)(C)C)ccc1C1COC(c2c(F)cccc2F)=N1` (centres undefined): the Potency entry in assay [1], in assay [4] and in assay [6] was “inactive” throughout. The outcome in [2], in [3], in assay [7] and in assay [5] was inactive.

As to `CCOCCOC(C)=O`, the Potency entry in [1], in assay [4], in assay [6] and in [9] was “inactive” in each case. Also, the compound was classed as inactive in [2], in assay [3], in assay [7] and in [5].

`Cc1ccc(OP(=O)(Oc2ccccc2)Oc2ccccc2)cc1`: the Potency result in assay [1], in assay [4] and in assay [6] was “inactive” throughout. Moreover, the compound was called inactive in assay [2], in assay [3], in [7] and in assay [5].

As to `CC(=O)Nc1ccc2c(c1)Cc1ccccc1-2`, the Potency result in assay [1], in assay [4] and in assay [6] was “inactive” each time. Besides, the result in [2], in [3], in assay [7] and in assay [5] was inactive.

Consider `C[C@H]1CC[C@@H]2[C@@H](C)[C@H]3[C@H](C[C@H]4[C@@H]5CC=C6CC(O[C@@H]7O[C@H](CO)[C@H](O)[C@H](O[C@@H]8O[C@H](CO)[C@@H](O)[C@H](O)[C@H]8O)[C@H]7O[C@H]7O[C@@H](C)[C@H](O)[C@@H](O)[C@H]7O)CC[C@]6(C)[C@H]5CC[C@]34C)N2C1` (some centres undefined), for which the Potency entry in [1], in assay [4], in [6], in assay [9] and in assay [8] was “inactive” in each case. The compound was classed as inactive in [2], in assay [3] and in [5].

For `CCN`, the Potency result in assay [1], in assay [4] and in assay [6] was “inactive” in each case. In addition, the call in assay [2], in assay [3], in assay [7] and in assay [5] was inactive.

With `Cc1cc(C(C)(C)c2cc(C)c(O)c(C)c2)cc(C)c1O`, the Potency entry in assay [1], in [4] and in assay [6] was “inactive” in each case. In addition, the outcome in assay [2], in [3] and in assay [5] was inactive. In [8], the Potency was 4.74 µM (active).

`CCCCCCCCCCCCCCCC[n+]1ccccc1`: the Potency entry in assay [1], in assay [4] and in assay [6] was “inactive” throughout. Further, the compound was called inactive in assay [2], in [3], in assay [7] and in assay [5].

`Cc1cc(SCc2sc(-c3ccc(C(F)(F)F)c(F)c3)nc2C)ccc1OCC(=O)O`: the Potency result in assay [1], in [4] and in assay [6] was “inactive” throughout. For the same compound, the outcome in assay [2], in assay [3] and in [5] was inactive.

In the case of `CCN(CC)C(=S)[S-].CCN(CC)C(=S)[S-].[Zn+2]`, the Potency entry in [1], in assay [4] and in [6] was “inactive” in each case. The compound was called inactive in [2], in [3], in [7] and in assay [5].

For the compound `O=C(CCl)Nc1ccccc1`, the Potency result in assay [1], in assay [4] and in [6] was “inactive” in each case. Moreover, the compound was called inactive in assay [2], in assay [3], in assay [7] and in assay [5].

As to `Clc1ccc(CCC(Cn2ccnc2)Sc2c(Cl)cccc2Cl)cc1` (centres undefined), the fluorescence, % of fluorescent control was 0.052% [at 18.6 µM] in [1], -0.0573% [at 18.6 µM] in assay [3], 0.0259% [at 18.6 µM] in [4] and -0.0565% [at 18.6 µM] in assay [6]. Also, the activity change in [2] is -0.055% [at 18.6 µM]. Moreover, in [7], the fluorescence, % of Rose Bengal is 0.657% [at 18.6 µM]. Moreover, the fluorescence, % of fluorescein control in [5] was 0.0716% [at 18.6 µM]. The Potency result in assay [8] was “inactive”.

Turning to `O=C(NC(=O)c1c(F)cccc1F)Nc1cc(Cl)c(OC(F)(F)C(F)F)c(Cl)c1`, the Potency result in assay [1], in assay [4], in [6] and in assay [8] was “inactive” throughout. Further, the compound was called inactive in assay [2], in assay [3], in assay [7] and in assay [5].

`Cc1cc(C)c(C2=C(OC(=O)CC(C)(C)C)C3(CCCC3)OC2=O)c(C)c1`: the Potency entry in assay [1], in assay [4], in assay [6] and in assay [9] was “inactive” each time. Moreover, the compound was called inactive in [2], in assay [3], in [7] and in [5].

`ClC(Cl)=C(Cl)Cl`: the Potency result in assay [1], in assay [4] and in [6] was “inactive” each time. In addition, the compound was classed as inactive in [2], in assay [3], in assay [7] and in assay [5].

As to `COc1cc(N)c(Cl)cc1C(=O)NC1CN2CCC1CC2` (centres undefined), the Potency result in [1], in assay [4], in [6], in assay [9] and in [8] was “inactive” throughout. The compound was called inactive in assay [2], in assay [3], in assay [7] and in assay [5].

For the compound `S=C=Nc1cccc2ccccc12`, the Potency entry in [1], in [4] and in assay [6] was “inactive” in each case. In addition, the result in assay [2], in [3], in assay [7] and in assay [5] was inactive. Further, in assay [8], the Potency is 17.2 µM (active).

Turning to `CCC(C)c1cc([N+](=O)[O-])cc([N+](=O)[O-])c1OC(=O)C=C(C)C` (centres undefined), the Potency entry in assay [1], in assay [4] and in assay [6] was “inactive” each time. In addition, the call in assay [2], in [3] and in assay [5] was inactive. The Potency in [8] is 19.5 µM (active).

In the case of `Oc1c(Cl)c(Cl)cc(Cl)c1Cl`, the Potency result in assay [1], in assay [4] and in [6] was “inactive” throughout. For the same compound, the outcome in assay [2], in [3], in assay [7] and in assay [5] was inactive.

Consider `Clc1ccc(COC(Cn2ccnc2)c2ccc(Cl)cc2Cl)cc1` (centres undefined), for which the Potency entry in [1], in assay [4] and in assay [6] was “inactive” each time. The result in assay [2], in [3], in [7] and in [5] was inactive.

As to `O=C(CBr)c1ccc(O)cc1`, the Potency entry in assay [1], in assay [4], in assay [6], in assay [9] and in [8] was “inactive” each time. In addition, the result in [2], in assay [3], in [7] and in assay [5] was inactive.

On to `FC(Cl)(Cl)Cl`, for which the Potency entry in assay [1], in assay [4] and in assay [6] was “inactive” each time. In addition, the result in assay [2], in [3] and in [5] was inactive.

For the compound `c1ccc2c(c1)OCC(C1=NCCN1)O2` (centres undefined), the Potency entry in assay [1], in assay [4] and in [6] was “inactive” throughout. The call in assay [2], in assay [3], in [7] and in assay [5] was inactive.

`CN(C)CCc1c[nH]c2cccc(O)c12`: the Potency result in assay [1], in assay [4], in [6] and in assay [8] was “inactive” in each case. Moreover, the result in assay [2], in assay [3], in assay [7] and in assay [5] was inactive.

These data come from PubChem BioAssay (Tox21).
